What all share (settings): mRNA level, 48 h; actives raise or lower the signal
Read-out in test [1]: ATP-citrate lyase (ACLY), ACLY (gene 47)
Nature of the test: LTEA_HepaRG_ACLY: Life Technologies and Expression Analysis (LTEA) Assay for ATP-citrate lyase (ACLY) using HepaRG (AID 2283466). In outline:
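HepaRG, 48 h exposure, 8-pt half-log dilutions (top 100 uM), 0.5% DMSO. Readout: ACLY mRNA, TaqMan qRT-PCR, housekeeping-normalized (ACTB/GAPDH/POLR2A). Bidirectional curve fit vs DMSO.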

Read-out in test [2]: Alkaline Phosphatase, Placental (ALPP) gene, ALPP (gene 250)
Nature of the test: LTEA_HepaRG_ALPP: Life Technologies and Expression Analysis (LTEA) Assay for Alkaline Phosphatase, Placental (ALPP) gene using HepaRG (AID 2283468). Put shortly:
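Using human liver HepaRG cells, chemicals are tested in duplicate over 48 h at half-log concentrations topping at 100 uM; phenobarbital 1 mM serves as induction control. ALPP mRNA change by qRT-PCR, bidirectional fit against vehicle.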

Read-out in test [3]: Bcl-2 (BAD) gene, BAD (gene 572)
As to the kind of experiment: LTEA_HepaRG_BAD: Life Technologies and Expression Analysis (LTEA) Assay for Bcl-2 (BAD) gene using HepaRG (AID 2283469). Put shortly: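 BAD transcript change, measured by qRT-PCR against three housekeeping genes and fitted in both directions relative to 0.5% DMSO, after 48 h chemical treatment of human HepaRG liver cells at concentrations up to 100 uM.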

Read-out in test [4]: Bcl-2 (BAX) gene, BAX (gene 581)
As to the kind of experiment: LTEA_HepaRG_BAX: Life Technologies and Expression Analysis (LTEA) Assay for Bcl-2 (BAX) gene using HepaRG (AID 2283470). In outline: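 HepaRG (human liver), 48 h exposure, duplicate wells. 8-pt curve, half-log from 100 uM, 0.5% DMSO. BAX transcript by TaqMan qRT-PCR; ACTB/GAPDH/POLR2A normalization; gain or loss vs DMSO baseline.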

Read-out in test [5]: adenosine kinase (ADK) gene, ADK (gene 132)
Nature of the test: LTEA_HepaRG_ADK: Life Technologies and Expression Analysis (LTEA) Assay for adenosine kinase (ADK) gene using HepaRG (AID 2283471). Put shortly:
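Differentiated HepaRG cells dosed 48 h in serum-free induction medium, 0.5% DMSO vehicle, eight half-log concentrations from 100 uM, in duplicate. ADK mRNA by TaqMan qRT-PCR normalised to ACTB, GAPDH, POLR2A; bidirectional fit versus DMSO.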

Read-out in test [6]: Alpha-fetoprotein (AFP) gene, AFP (gene 174)
As to the kind of experiment: LTEA_HepaRG_AFP: Life Technologies and Expression Analysis (LTEA) Assay for Alpha-fetoprotein (AFP) gene using HepaRG (AID 2283472). In outline:
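HepaRG, single lot; 48 h post-plating -> serum-free induction medium; cpd 8-pt, 100 uM top, half-log, 0.5% DMSO, duplicate, 48 h. RNA -> qRT-PCR AFP, norm ACTB/GAPDH/POLR2A. Bidirectional fit vs DMSO.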

Read-out in a further test: BCL2L11 (gene 10018)
As to the kind of experiment: LTEA_HepaRG_BCL2L11: Life Technologies and Expression Analysis (LTEA) Assay for Bcl-2 (BCL2L11) gene using HepaRG (AID 2283473). Put shortly: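 Human hepatic HepaRG cultures are treated 48 h with test chemicals (maximum 100 uM, 0.5% DMSO vehicle). Expression of BCL2L11 is measured by qRT-PCR against ACTB, GAPDH and POLR2A, with activity in either direction scored relative to vehicle.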

Read-out in test [7]: Apolipoprotein A-V (APOA5) gene, APOA5 (gene 116519)
Nature of the test: LTEA_HepaRG_APOA5: Life Technologies and Expression Analysis (LTEA) Assay for Apolipoprotein A-V (APOA5) gene using HepaRG (AID 2283474). In outline:
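Concentration-response of APOA5 expression in HepaRG: eight half-log doses to 100 uM, 48 h, qRT-PCR normalized to ACTB/GAPDH/POLR2A, bidirectional fitting with 0.5% DMSO as baseline.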

Read-out in test [8]: Apoptosis regulator Bcl-2 (Homo sapiens) (UniProt P10415)
As to the kind of experiment: LTEA_HepaRG_BCL2: Life Technologies and Expression Analysis (LTEA) Assay for Bcl-2 gene using HepaRG (AID 2283475). Put shortly: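 HepaRG, plated 48 h then switched to serum-free induction medium; dosed 48 h, 8 conc. (max 100 uM, half-log steps), duplicate, 0.5% DMSO. Lysis in RLT, RNA isolated, TaqMan qRT-PCR for BCL2; ACTB/GAPDH/POLR2A normalisation; bidirectional fit vs DMSO.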

Read-out in test [9]: Bcl-2 (BID) gene, BID (gene 637)
As to the kind of experiment: LTEA_HepaRG_BID: Life Technologies and Expression Analysis (LTEA) Assay for Bcl-2 (BID) gene using HepaRG (AID 2283476). In outline: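 Transcript levels of BID, measured by qRT-PCR and normalized to three housekeeping genes, were fitted bidirectionally against DMSO controls. Cells were HepaRG, dosed 48 h at up to 100 uM.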

Read-out in the next test: Caspase-3 (Homo sapiens) (UniProt P42574)
As to the kind of experiment: LTEA_HepaRG_CASP3: Life Technologies and Expression Analysis (LTEA) Assay for cysteine-aspartic acid protease (CASP3) using HepaRG (AID 2283477). Put shortly:
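Transcript-level assay: CASP3 mRNA in human HepaRG after 48 h treatment, eight half-log concentrations from 100 uM in 0.5% DMSO, quantified by qRT-PCR.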

Read-out in test [10]: Cytochrome P450 (CYP24A1), CYP24A1 (gene 1591)
As to the kind of experiment: LTEA_HepaRG_CYP24A1: Life Technologies and Expression Analysis (LTEA) Assay for Cytochrome P450 (CYP24A1) using HepaRG (AID 2283478). In outline: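 Gene expression of CYP24A1 by TaqMan qRT-PCR in HepaRG after 48 h treatment, highest concentration 100 uM; activity fitted in both directions relative to DMSO vehicle.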

Read-out in test [11]: Cytochrome P450 (CYP1A2), CYP1A2 (gene 1544)
As to the kind of experiment: LTEA_HepaRG_CYP1A2: Life Technologies and Expression Analysis (LTEA) Assay for Cytochrome P450 (CYP1A2) using HepaRG (AID 2283479). Put shortly: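 In duplicate wells, HepaRG cultures maintained in 0.5% DMSO were treated 48 h across an 8-point, half-log series topping at 100 uM; phenobarbital (1 mM) served as induction control. Expression was read by qRT-PCR.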

Read-out in test [12]: cysteine-aspartic acid protease (CASP8), CASP8 (gene 841)
Nature of the test: LTEA_HepaRG_CASP8: Life Technologies and Expression Analysis (LTEA) Assay for cysteine-aspartic acid protease (CASP8) using HepaRG (AID 2283480). In outline:
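HepaRG, 48 h exposure, duplicate wells; 8 conc, half-log from 100 uM, 0.5% DMSO. Serum-free induction medium. CASP8 mRNA by TaqMan qRT-PCR, norm. ACTB/GAPDH/POLR2A; gain/loss fitted vs DMSO.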

Read-out in test [13]: Cytochrome P450 (CYP2B6), CYP2B6 (gene 1555)
As to the kind of experiment: LTEA_HepaRG_CYP2B6: Life Technologies and Expression Analysis (LTEA) Assay for Cytochrome P450 (CYP2B6) using HepaRG (AID 2283481). In outline:
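Human HepaRG, 48 h dosing, 0.5% DMSO vehicle, top dose 100 uM. CYP2B6 transcript by qRT-PCR, housekeeping-normalized, bidirectional curve fit.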

Read-out in test [14]: Cytochrome P450 2C19 (Homo sapiens) (UniProt P33261)
Nature of the test: LTEA_HepaRG_CYP2C19: Life Technologies and Expression Analysis (LTEA) Assay for CYP2C19 using HepaRG (AID 2283482). Put shortly:
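Endpoint: CYP2C19 mRNA change, bidirectional fit vs 0.5% DMSO. Cells: HepaRG, 48 h exposure, eight-point series topping at 100 uM. Quantitation: qRT-PCR normalized to ACTB, GAPDH, POLR2A.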

Read-out in another test: CYP2C8 (gene 1558)
As to the kind of experiment: LTEA_HepaRG_CYP2C8: Life Technologies and Expression Analysis (LTEA) Assay for CYP2C8 using HepaRG (AID 2283483). Put shortly: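 CYP2C8 mRNA induction or loss, by qRT-PCR normalized to ACTB/GAPDH/POLR2A, is read in HepaRG cells after 48 h treatment. Concentrations run from 100 uM down in half-log dilutions, with 0.5% DMSO as vehicle and baseline.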

Read-out in a further test: CYP2C9 (gene 1559)
As to the kind of experiment: LTEA_HepaRG_CYP2C9: Life Technologies and Expression Analysis (LTEA) Assay for CYP2C9 using HepaRG (AID 2283484). Put shortly: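 Cells plated 48 h, switched to serum-free induction medium, then treated in duplicate for 48 h at eight concentrations (max 100 uM, 0.5% DMSO). RNA then analysed by qRT-PCR for CYP2C9; curves fitted in both directions relative to DMSO.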

Read-out in another test: CYP2E1 (gene 1571)
Nature of the test: LTEA_HepaRG_CYP2E1: Life Technologies and Expression Analysis (LTEA) Assay for CYP2E1 using HepaRG (AID 2283485). In outline: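 Human liver line HepaRG, plated 48 h, then serum-free induction medium + chemical x 48 h; 8-pt CRC from 100 uM, half-log, 0.5% DMSO, n=2. Readout: CYP2E1 mRNA qRT-PCR vs ACTB/GAPDH/POLR2A; bidirectional fit vs DMSO.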

Read-out in test [15]: Peroxisomal acyl-coenzyme A oxidase 1 (ACOX1) gene, ACOX1 (gene 51)
Nature of the test: LTEA_HepaRG_ACOX1: Life Technologies and Expression Analysis (LTEA) Assay for Peroxisomal acyl-coenzyme A oxidase 1 (ACOX1) gene using HepaRG (AID 2283467). In outline:
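Measured by qRT-PCR against three housekeeping genes: ACOX1 transcript change in human HepaRG cells after 48 h dosing. Concentrations ran up to 100 uM in half-log steps. Curves were fitted bidirectionally relative to 0.5% DMSO.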

SMILES strings stand for the structures. Calls of active or inactive are those of the source. Rule for the calls: active = hit-call score of the fitted dose curve at least 0.9, where 1 is the maximum; inactive = score below 0.9.

Sequence of Cytochrome P450 2C19 (Homo sapiens) (P33261 whole entry, looked up): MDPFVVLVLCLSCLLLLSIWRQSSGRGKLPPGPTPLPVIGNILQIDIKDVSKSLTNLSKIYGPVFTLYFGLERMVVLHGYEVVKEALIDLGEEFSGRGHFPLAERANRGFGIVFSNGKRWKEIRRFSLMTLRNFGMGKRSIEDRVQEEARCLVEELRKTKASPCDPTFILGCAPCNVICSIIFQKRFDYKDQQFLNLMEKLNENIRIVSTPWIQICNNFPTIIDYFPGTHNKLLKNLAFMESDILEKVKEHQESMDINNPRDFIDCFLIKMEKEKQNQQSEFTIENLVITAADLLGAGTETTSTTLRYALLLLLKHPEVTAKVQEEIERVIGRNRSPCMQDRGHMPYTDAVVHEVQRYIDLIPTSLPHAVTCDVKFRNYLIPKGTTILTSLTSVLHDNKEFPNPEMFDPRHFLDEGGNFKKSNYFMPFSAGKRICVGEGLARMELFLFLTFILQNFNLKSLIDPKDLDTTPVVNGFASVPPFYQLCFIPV
Sequence of Apoptosis regulator Bcl-2 (Homo sapiens) (P10415 whole entry, looked up): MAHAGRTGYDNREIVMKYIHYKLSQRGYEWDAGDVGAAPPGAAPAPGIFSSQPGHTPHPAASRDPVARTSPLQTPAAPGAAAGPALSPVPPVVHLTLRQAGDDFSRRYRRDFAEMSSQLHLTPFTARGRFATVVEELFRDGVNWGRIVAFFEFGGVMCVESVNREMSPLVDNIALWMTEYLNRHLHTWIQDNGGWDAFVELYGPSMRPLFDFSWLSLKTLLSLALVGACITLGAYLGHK
Sequence of Caspase-3 (Homo sapiens) (P42574 whole entry, looked up): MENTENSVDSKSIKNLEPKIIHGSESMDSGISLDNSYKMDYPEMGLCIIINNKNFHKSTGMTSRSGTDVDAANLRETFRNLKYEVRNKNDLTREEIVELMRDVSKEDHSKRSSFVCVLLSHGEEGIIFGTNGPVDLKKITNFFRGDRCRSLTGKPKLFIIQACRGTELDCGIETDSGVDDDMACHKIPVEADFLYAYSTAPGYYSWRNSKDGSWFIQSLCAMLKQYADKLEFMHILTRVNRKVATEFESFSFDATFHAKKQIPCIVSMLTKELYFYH

With `OC[C@H]1O[C@@](CO)(O[C@H]2O[C@H](CO)[C@@H](O)[C@H](O)[C@H]2O)[C@@H](O)[C@@H]1O`, the molecule was called inactive in [1], in test [2], in test [3], in test [4], in test [5] and in test [6]. For the same molecule, the result (in the test with BCL2L11 (gene 10018); in [7]; in [8]; in test [9]; with Caspase-3 (Homo sapiens); in [10]) was inactive. For the same molecule, the call (in test [11]; in test [12]; in test [13]; in [14]; with CYP2C8 (gene 1558); in the test with CYP2C9 (gene 1559)) was inactive. Further, in the test with CYP2E1 (gene 1571), the molecule was called inactive.

As to `Nc1ccn([C@@H]2O[C@H](CO)[C@@H](O)[C@@H]2O)c(=O)n1`, the molecule was called inactive in test [1], in test [15], in test [2], in [3], in [4] and in test [5]. The result (in test [6]; in the test with BCL2L11 (gene 10018); in test [7]; in [8]; in [9]; with Caspase-3 (Homo sapiens)) was inactive. Also, the result (in test [10]; in [11]; in [12]; with CYP2C8 (gene 1558); with CYP2C9 (gene 1559)) was inactive.

On to `CCCCOC(=O)c1ccccc1`, for which the result in [1], in [15], in test [2], in test [3], in test [4] and in test [5] was inactive. Besides, the result (in test [6]; with BCL2L11 (gene 10018); in test [7]; in test [8]; in test [9]; with Caspase-3 (Homo sapiens)) was inactive. Also, the molecule was called inactive (in test [10]; in test [11]; in test [12]; in test [14]; in the test with CYP2C8 (gene 1558); with CYP2C9 (gene 1559)). In addition, in test [13], the half-maximal activity concentration (AC50) (as a rule, the concentration at which the activity in the assay is half-maximal) is 50 µM (active).

Consider `CCN(CC)C(=S)SSC(=S)N(CC)CC`, for which the result in [1], in test [15], in [2], in [3], in [4] and in test [6] was inactive. Further, the molecule was called inactive (with BCL2L11 (gene 10018); in test [7]; in test [8]; in test [9]; in the test with Caspase-3 (Homo sapiens); in test [10]). Moreover, the result (in test [12]; in test [14]; with CYP2C8 (gene 1558); with CYP2C9 (gene 1559)) was inactive. The AC50 is 75.2 µM (active) in [11] and 16.8 µM (active) in test [13].

(Values after PubChem BioAssay (EPA / NIEHS).)
